One assay concerns CRL-7250. The assay can be described thus: Cytotoxic Profiling of Annotated Libraries Using Quantitative High-Throughput Screening (AID 1296008). For max response: % is set by controls: 0 for no effect and ±100 for the full control effect. Note: potency is the fitted concentration of half-maximal effect. Particulars: Five cell lines viability, CellTiter-Glo ATP luminescence, 48-72 h; max response: stronger effect = lower value. The essentials: (§1)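 Compounds were pin-transferred onto cells and incubated 48 or 72 hr at 37 degree Celsius, 95% humidity. CellTiter-Glo was added, plates sat 10 min at room temperature, then ATP-coupled luminescence was imaged as the viability read-out.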

The subject of the next assay is HEK293. The description is as above. Particulars: Five cell lines viability, CellTiter-Glo ATP luminescence, 48-72 h; max response: stronger effect = lower value. The essentials:
as §1
In general terms: In ATP-based viability assays light output follows the ATP content of the culture.

The test system of assay [1] is HaCat. Described as above. The following applies: Five cell lines viability, CellTiter-Glo ATP luminescence, 48-72 h; max response: stronger effect = lower value. The procedure, abridged: as §1
The next assay deals with KB-3-1. The assay is described as above. The following applies: Five cell lines viability, CellTiter-Glo ATP luminescence, 48-72 h; max response: stronger effect = lower value. The procedure, abridged: as §1
In a further assay the test system is NIH3T3. Described as above. Particulars: Five cell lines viability, CellTiter-Glo ATP luminescence, 48-72 h; max response: stronger effect = lower value. The procedure, abridged:
as §1

In assay [2] the test system is HACAT. The assay can be described thus: qHTS assay to identify novel small-molecules to repurpose for Merkel cell carcinoma treatment (AID 1296009). The following applies: MCC and control cell lines, CellTiter-Glo viability, 72 h; at 44.8 µM (top of the series) unless noted. The essentials: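 Cells exposed to NPC (8-point) and MIPE (11-point) compound dilutions for 72 hr at 37 degree celsius; viability read by CellTiter-Glo luminescence, normalized to no-cell and DMSO in-plate controls.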
In general terms: In qHTS, concentration-response curves come from the screen itself.

Records with an inconclusive call do not appear. Values without a mark were called inactive. Active and inactive are the calls of the source. Calls come from the whole dose curve; as a rule, active = well fitted inhibition curve with a large enough effect; inconclusive = small, poorly fitted or top-dose-only effect; inactive = flat fitted curve, though single readings scatter.
Note: nearly all actives have a fitted effect of over 60% in size.

For `CC(=O)OC1CC2C(C)(C)C(=O)C=CC2(C)C2CC(=O)C3=C(CCC3C3=CC(O)OC3=O)C12C` (stereo not given), the max response is 3.26% in the assay on CRL-7250, 2.36% in the assay with HEK293 and 0.622% with NIH3T3. Besides, the outcome with HaCat [1] was “inactive; activator”; in the assay with HACAT [2], “inactive; activator [at 17.4 µM]”. In the assay with KB-3-1, the compound was called inactive.

As for `C=C1CCC2C(C)(C)CCC[C@]2(C)[C@H]1CC/C(C)=C/C(=O)O` (stereo not given in full), the result with CRL-7250, in the assay with HaCat [1] and with HACAT [2] was inactive. Moreover, the max response in the assay with HEK293 is -1.43%; with KB-3-1 it was -7.37%; in the assay with NIH3T3 it was 2.18%.

For the compound `CC(C)c1ccc2c(c1)C(O)CC1C(C)(C(=O)O)CCCC21C` (stereo not given), the max response in the assay with CRL-7250 was -4.34%; with HEK293, 2.95%; in the assay on KB-3-1, -15.9%; in the assay on NIH3T3 it was -2.12%. Also, the result with HaCat [1] and in the assay with HACAT [2] was inactive.

Turning to `O=C(O)c1ccnc2cc(-c3nc4ccccc4n3CCN3CCCCC3)sc12`, the max response was 1.05% in the assay on CRL-7250, 2.48% in the assay with HEK293, -0.587% with HaCat [1] and 2.06% with KB-3-1. Besides, the compound was classed as inactive in the assay with NIH3T3.

For `C/C(=C\C(=O)C(C)C1CCC2C3=C(CCC21C)C1(C)CCC(=O)C(C)(C)C1(O)CC3)C(C)(C)O` (stereo not given), the max response with CRL-7250 is 3.05%; in the assay on HEK293, -15.6%; with HaCat [1] it was 1.49%; in the assay with KB-3-1, -3.74%. The call with NIH3T3 was inactive.

Take `CC(=O)/C=C/C1(O)C(C)(C)CC(O)CC1(C)O` (stereo not given): the max response in the assay on CRL-7250 is -6.38%; in the assay on HEK293 it was -4.83%. For the same compound, the compound was classed as inactive in the assay with HaCat [1], in the assay on KB-3-1, in the assay with NIH3T3 and in the assay with HACAT [2].

As to `COc1cc(/C=C/C(=O)OCC2OC(OC3(CO)OC(CO)C(O)C3O)C(O)C(O)C2O)ccc1O` (stereo not given), the max response with CRL-7250 was 0.86%; with HEK293 it was 0.768%; in the assay on HaCat [1], 2.88%. The result with KB-3-1 and with NIH3T3 was inactive.

In the case of `Cc1c(NC(=O)N2CCOCC2)ccc2c1c1ccccc1n2C(C)C`, the result in the assay with CRL-7250, in the assay with HaCat [1] and in the assay with HACAT [2] was inactive. The results for the max response with HEK293, in the assay with KB-3-1 and in the assay on NIH3T3 were -7.57%, 3.33% and -1.53%, respectively.

As for `CC(=O)NCC1CN(c2ccc(-c3ccc(CNCc4cn[nH]n4)cc3)c(F)c2)C(=O)O1` (stereo not given), the max response was 0.231% in the assay on CRL-7250, 1.71% in the assay with HaCat [1] and -15.8% with KB-3-1. The Potency in the assay with HEK293 is 1.3 µM (active). In the assay on NIH3T3, the result was inactive.

Regarding `C=Cc1cc2oc(-c3ccc(O)c(F)c3)nc2cc1O`, the outcome with CRL-7250, with KB-3-1 and in the assay with NIH3T3 was inactive. Besides, the max response with HEK293 was -3.32%; with HaCat [1], -11%.

Regarding `CC(C)=CCC(O)[C@](C)(O)C1[C@H](O)C[C@@]2(C)C3CC=C4C(C[C@H](O)[C@@H](O[C@@H]5O[C@H](CO)[C@@H](O)[C@H](O)[C@H]5O)C4(C)C)[C@]3(C)C(=O)C[C@]12C` (stereo not given in full), the max response is 4.58% in the assay on CRL-7250, -6.78% in the assay with HEK293 and -8.01% in the assay with HaCat [1]. Besides, the outcome in the assay on KB-3-1 and in the assay with NIH3T3 was inactive.

As to `COC1OC(O)C2(CCC3(O2)C(C)CC2OC(=O)C4(C)CCCC3(C)C24)C1O` (stereo not given), the compound was called inactive in the assay on CRL-7250, in the assay on HaCat [1] and in the assay on HACAT [2]. For the same compound, the max response with HEK293 is -1.02%; in the assay with KB-3-1, -1.51%; in the assay with NIH3T3 it was 1.38%.

For the compound `O=C(OC[C@H]1O[C@@H](Oc2ccccc2CO)[C@H](O)[C@@H](O)[C@@H]1O)c1ccccc1`, the max response in the assay on CRL-7250 is -0.775%; in the assay on HEK293, 0.13%; in the assay on HaCat [1], 0.855%; in the assay on KB-3-1, 3.27%. For the same compound, the compound was called inactive in the assay on NIH3T3.

Consider `C=C1CCC2[C@@](C)(C(=O)O)CCC[C@@]2(C)[C@@H]1CCc1ccoc1` (stereo not given in full), for which the max response was -7.76% with CRL-7250, -0.447% in the assay with HEK293, -0.12% in the assay on HaCat [1] and -3.34% with KB-3-1. The compound was called inactive in the assay on NIH3T3.

In the case of `COc1cc(/C=C/C(=O)O[C@H]2[C@H](O)[C@@H](CO)O[C@@]2(CO)O[C@H]2O[C@H](CO)[C@@H](O)[C@H](O)[C@H]2O)cc(OC)c1O`, the compound was called inactive in the assay on CRL-7250 and in the assay with NIH3T3. Besides, the max response in the assay with HEK293 is -9.27%; in the assay on HaCat [1], -10.1%; with KB-3-1, 3.15%.

Consider `C[C@@H]1O[C@@H](O[C@H]2[C@H](OC(=O)[C@]34CCC(C)(C)C[C@H]3C3=CCC5[C@@]6(C)CC[C@H](O[C@@H]7O[C@H](CO[C@@H]8OC[C@H](O)[C@H](O)[C@H]8O[C@@H]8OC[C@@H](O)[C@H](O)[C@H]8O)[C@@H](O)[C@H](O)[C@H]7O)C(C)(C)C6CC[C@@]5(C)[C@]3(C)C[C@H]4O)O[C@H](CO)[C@@H](O)[C@@H]2O)[C@H](O[C@@H]2O[C@H](CO)[C@@H](O)[C@H](O)[C@H]2O)[C@H](O)[C@H]1O[C@@H]1OC[C@@H](O)[C@H](O[C@@H]2OC[C@@H](O)[C@H](O)[C@H]2O)[C@H]1O` (stereo not given in full), for which the max response is 0.998% in the assay with CRL-7250, 5% in the assay on HEK293, -0.626% with KB-3-1 and -3.82% in the assay with NIH3T3. The result in the assay on HaCat [1] was inactive. In addition, the outcome in the assay on HACAT [2] was “inactive [at 4.96 µM]”.

Regarding `CC(C)=CCC[C@](C)(O[C@@H]1O[C@H](CO[C@@H]2O[C@@H](CO)[C@H](O)[C@H]2O[C@@H]2OC[C@@H](O)[C@H](O)[C@H]2O)[C@@H](O)[C@H](O)[C@H]1O)[C@H]1CC[C@]2(C)[C@@H]1[C@H](O)CC1[C@@]3(C)CC[C@H](O[C@@H]4O[C@H](CO)[C@@H](O)[C@H](O)[C@H]4O[C@@H]4O[C@H](CO)[C@@H](O)[C@H](O)[C@H]4O)C(C)(C)C3CC[C@]12C` (stereo not given in full), the max response in the assay on CRL-7250 is 4.19%; in the assay with HEK293, -1.64%; in the assay with KB-3-1, 8.39%; in the assay on NIH3T3 it was 4.58%. In the assay with HaCat [1], the compound was classed as inactive. Also, in the assay with HACAT [2], the outcome is “inactive [at 9.27 µM]”.

As to `CC(=O)c1[nH]cc(CCC(=O)O)c1CC(=O)O`, the call in the assay on CRL-7250, in the assay on HaCat [1], with KB-3-1 and with HACAT [2] was inactive. For the same compound, the max response is -1.24% in the assay on HEK293 and -3.85% in the assay on NIH3T3.

For the compound `C/C=C/C(=O)OC1/C=C/C(O)C(OC(C)=O)CCC(=O)OC1C` (stereo not given), the max response in the assay on CRL-7250 is -1.17%; in the assay with HEK293 it was 3.73%; in the assay on KB-3-1 it was -2.1%. The compound was called inactive in the assay with HaCat [1], in the assay with NIH3T3 and in the assay with HACAT [2].

For the origin of these results see PubChem BioAssay (NCATS).
